Results reported in PubChem BioAssay AID686978 (National Center for Advancing Translational Sciences (NCATS), 2013).
Hit rate of the full screen: of about 420,000 compounds, about 64,000 (15%) were called active. Inconclusive results (about 27%) are left out. Not all results are given here. A number with no mark means an inactive call. The call rests on the fitted dose curve; in most records, active means well fitted inhibition curve with a large enough effect; inconclusive means small, poorly fitted or top-dose-only effect; inactive means flat fitted curve, though single readings scatter.

Experiment: qHTS for Inhibitors of human tyrosyl-DNA phosphodiesterase 1 (TDP1): qHTS in cells in absence of CPT; further: nearly all actives have a fitted effect of over 55% in size
Settings: DT40 Tdp1-/- hTDP1 cells, no CPT, ATP luminescence, 48 h; activity change, negative = growth inhibition: at 46.2 µM (top of the series)
Outline: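 Seeded 400 DT40-hTDP1 cells/well (vehicle DMSO, no 20 nM CPT); pinned compounds; ≥48 hr at 37 °C; CellTiter-Glo luminescence as viability measure.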
On the % scale 0 is the no-effect control and ±100 the full control effect; potency means the concentration at half of the fitted maximal effect.

Row | Structure (SMILES) | activity change, negative = growth inhibition [%] | Potency
1 | Nc1ccccc1-c1nc2ccncc2[nH]1 | 5.85 | –
2 | N=c1ccn(CC(=O)NC(N)=O)c2ccccc12 | -8.1 | –
3 | Cc1cccc2c(=O)n3c(nc12)CCCCC3 | -12.9 | –
4 | O=[N+]([O-])c1cccc(C2=NCCS2)c1 | -20 | –
5 | Cc1ccc(O/C=C2\OC(=O)c3ccccc32)cc1 | 4.91 | –
6 | COc1ccc(C(=O)CSc2n[nH]c(N)n2)cc1 | -16 | –
7 | Cc1ccc(NC(=O)Cc2nc(COC(=O)C(C)NS(=O)(=O)c3ccc(C)cc3)cs2)cc1 (stereo unspecified) | -26.5 | –
8 | O=C(c1ccco1)N1CCN(C(=O)c2cc(-c3ccccc3F)no2)CC1 | -5.39 | –
9 | Cc1ccc2[nH]c3c(=O)n(Cc4ccccn4)cnc3c2c1 | -6.59 | –
10 | CC(=O)O[C@]1(C(C)=O)CC[C@H]2[C@@H]3CCC4=CC(=O)CC[C@]4(C)[C@@]3(F)[C@@H](O)C[C@@]21C | -9 | –
11 | CC(C)[C@@H](C(=O)O)N(Cc1cccc(CN([C@H](C(=O)O)C(C)C)S(C)(=O)=O)c1)S(C)(=O)=O | -13.5 | –
12 | COc1ccc(O)c(/C=N/N=C/c2cccc([N+](=O)[O-])c2)c1 | 7.16 | –
13 | O=C(O)c1c(Br)c(Br)c(Br)c(Br)c1C1c2ccc(O)cc2Oc2cc(O)ccc21 | -2.04 | –
14 | CCC(=O)Nc1ccc2nc(C)n(Cc3ccccc3Cl)c(=O)c2c1 | -24.9 | –
15 | CCCc1nn2c(=O)cc(CSCC(=O)Nc3cccc(C)c3)nc2s1 | 18.6 | –
16 | CCC1CCCCN1C(=S)NC(=O)c1ccco1 (stereo unspecified) | -15.4 | –
17 | COc1ccccc1-c1nc(C#N)c(N2CCC(C(N)=O)CC2)o1 | -5.1 | –
18 | Cn1c(=O)[nH]c(=O)c2c1[nH]c(=S)n2Cc1ccccc1 | 26.7 | –
19 | COc1ccc(/C=N/NS(=O)(=O)c2ccc(NC(C)=O)cc2)cc1 | 2.6 | –
20 | COc1ccc(C2N=C(N)N=C(N)N2c2ccccc2)cc1OC (stereo unspecified) | -13.4 | –
21 | CC(=O)NC(CC(=O)O)c1ccc(F)cc1 (stereo unspecified) | -8.86 | –
22 | COC(=O)C1CC2=C(CC(C)(C)CC2=O)N(c2ccccc2)C1=O (stereo unspecified) | -16.6 | –

Row | Structure (SMILES) | activity change, negative = growth inhibition [%] | Potency
23 | COc1ccc(NC2CCCN(C(=O)c3ccccc3-c3ncc[nH]3)C2)cc1 (stereo unspecified) | -7.25 | –
24 | O=C(Cc1ccccc1)N1N=C(c2ccncc2)CC1(O)C(F)(F)F (stereo unspecified) | -21.2 | –
25 | CC(C)c1cc(C(=O)N/N=C/C(Br)=C/c2ccccc2)n[nH]1 | – | 2.59 µM (active)
26 | CC1(C)CC(=O)C=C(NCc2ccncc2)C1 | 2.46 | –
27 | CCc1ccccc1NC(=O)NCCN1CCCCC1 | 1.53 | –
28 | Cc1ccc(S(=O)(=O)N2CCc3cc(C(=O)Nc4ccc(Cl)cc4C)ccc32)cc1 | -2.76 | –
29 | COCCOC(=O)c1[nH]c2c(c1C)C(=O)CC(c1ccc(OC)cc1)C2 (stereo unspecified) | -13.2 | –
30 | COc1cccc(CSc2nc3nc(C)cc(C)n3n2)c1 | -1.82 | –
31 | CCCc1ccc(OCC(O)CN2CCN(CCO)CC2)cc1 (stereo unspecified) | 10 | –
32 | O=C(OCC(=O)N1CCCC1)c1ccco1 | -7.97 | –
33 | O=C(NCc1ccncc1)C(=O)NCc1ccco1 | -11.2 | –
34 | Cc1nc2ccccn2c(=O)c1NC(=O)c1c(F)cccc1F | -16.3 | –
35 | COC(=O)Cc1ccc(N(Cc2ccccc2F)S(=O)(=O)c2ccc(Br)cc2)cc1 | – | 20.6 µM (active)
36 | CCNC(=O)Nc1ccc(S(=O)(=O)Nc2cnc(C)nc2C)cc1 | -7.54 | –
37 | CN(C)S(=O)(=O)c1ccc(N/C=C(\[N+](=O)[O-])S(=O)(=O)c2ccccc2)cc1 | -20.4 | –
38 | CC(=O)N/C(=C\c1ccc(F)cc1)C(=O)NC(Cc1ccccc1)C(=O)O (stereo unspecified) | 8.07 | –
39 | Cc1nc2ccc(S(=O)(=O)N(C)CC(=O)NC(C)c3ccccc3)cc2s1 (stereo unspecified) | 3.67 | –
40 | COc1ccccc1C(=O)NC(CCSC)C(=O)N1CCN(C/C=C/c2ccccc2)CC1 (stereo unspecified) | – | 20.6 µM (active)
41 | COc1ccc(CCNc2ncnc3nc[nH]c23)cc1OC | – | 11.6 µM (active)
42 | CN(Cc1ccccc1)c1ncnc2onc(-c3ccc(F)cc3)c12 | – | 18.4 µM (active)
43 | Cc1ccc(C(=O)/C=C/c2c(C)nn(-c3ccccc3)c2Cl)cc1 | – | 20.6 µM (active)
44 | COc1cccc(/C=N/Nc2ccc(S(=O)(=O)Nc3ccccc3C(=O)O)cc2[N+](=O)[O-])c1O | -4.64 | –

Row | Structure (SMILES) | activity change, negative = growth inhibition [%] | Potency
45 | O=P(O)(CP(=O)(c1ccccc1)c1ccccc1)c1ccccc1O | 5.16 | –
46 | COCCNc1ccnc(-c2cccc(NS(C)(=O)=O)c2)n1 | -7.98 | –
47 | O=C1CCCCC(=O)c2ccccc2N1 | -4.74 | –
48 | Cc1ccccc1CSc1nnc(Cn2c(=O)sc3ccccc32)n1C | -17.7 | –
49 | COc1cccc(CNC(=O)c2n[nH]c3ccccc23)c1 | – | 16.4 µM (active)
50 | C#CCOc1ccc(/C=C2/C(=O)NN(c3ccccc3)C2=O)cc1OC | -5.13 | –
51 | Cc1cccc(C(=O)N2CCC(c3nc4ccccc4s3)CC2)c1 | -23.4 | –
52 | CSCCC(NC(=O)COc1ccccc1)C(=O)N(C)CC(=O)Nc1ccc(C)cc1 (stereo unspecified) | -4.34 | –
53 | COc1ccccc1C1CN(Cc2ccccc2O)Cc2ccccc2O1 (stereo unspecified) | -21.5 | –
54 | Cn1cc([N+](=O)[O-])c(C(=O)Nc2ccc3c(c2)OCCO3)n1 | -10.6 | –
55 | CCNC(=O)CN(c1ccc(C)cc1)S(=O)(=O)c1ccc(SC)cc1 | -23.1 | –
56 | CCOCCn1c(-c2ccccc2)nc2ccccc21 | – | 18.4 µM (active)
57 | CN1C(=O)[C@H]2[C@@H](C3CC3)N3C(=O)CN(Cc4ccccc4)C(=O)[C@@]3(C)[C@H]2C1=O | 2.76 | –
58 | CN(Cc1ccc2nsnc2c1)Cc1nc(Cc2cccc(F)c2)no1 | 7.53 | –
59 | O=C(CCc1ccccc1)NCc1ccc2c(c1)CCN2C(=O)c1ccccc1 | – | 20.6 µM (active)
60 | Cc1ccc2c(O)c(Cc3ccccc3)c(=O)[nH]c2n1 | -11.8 | –
61 | CCCOCC(O)CC(CC)C(=O)NNC(=S)Nc1ccccc1 (stereo unspecified) | -4.64 | –
62 | CCCCC(=O)Nc1ccc2c(c1)OCCO2 | -9.43 | –
63 | CCCN1CCN(CCCNC(=O)c2ccc3nc(Cc4ccccc4)oc3c2)CC1 | -27.3 | –
64 | C=CCn1c(C)cc(C2=NNC(=NCC)SC2)c1C | – | 20.6 µM (active)
65 | C=CCn1c(N)cc(=O)nc1SCC(=O)Nc1cccc2ccccc12 | -7.69 | –
66 | O=C(Nc1nc2c(F)cc(F)cc2s1)C1COc2ccccc2O1 (stereo unspecified) | -25.4 | –

Row | Structure (SMILES) | activity change, negative = growth inhibition [%] | Potency
67 | C[C@H](C(=O)CC(=O)OC(C)(C)C)[C@H](O)c1ccc(C(F)(F)F)cc1 | -27.5 | –
68 | CCN1CCN(c2c(Cl)cccc2NC(=O)c2ccc(Br)o2)CC1 | – | 16.4 µM (active)
69 | Cc1cc(C)c(C#N)c(N2CCC(C(N)=O)CC2)n1 | -0.105 | –
70 | CC1CCCC(C)N1C(=O)COC(=O)COc1ccccc1C#N (stereo unspecified) | 14.7 | –
71 | O=C(NCCC1CCCCN1S(=O)(=O)c1ccc(Cl)cc1)C(=O)NCc1ccco1 (stereo unspecified) | – | 14.6 µM (active)
72 | CC(C)OC(=O)CN1C(=O)C(=O)c2ccccc21 | – | 13 µM (active)
73 | Cc1nn2c(=O)cc(COC(=O)c3ccccc3NC(=O)COc3ccccc3C)nc2s1 | -1.12 | –
74 | CCN1N=C(c2ccccc2)CCC1=O | 0.898 | –
75 | O=S(=O)(c1cccc(-c2nnc(SC(F)F)n2-c2ccccc2)c1)N1CCCCC1 | – | 16.4 µM (active)
76 | O=C(C[C@H]1C[C@H]2c3cc(NS(=O)(=O)c4ccc(F)cc4)ccc3O[C@H]2[C@H](CO)O1)NCc1cc(F)ccc1F | – | 18.4 µM (active)
77 | COc1cc(/C=N/NC(=O)c2ccc(N3CCCC3=O)cc2)ccc1O | – | 16.4 µM (active)
78 | COc1ccc(OC)c(NC(=O)CCN2CCC(C)CC2)c1 | -7.7 | –
79 | COc1ccccc1C(=O)NC(CCSC)C(=O)NNC(=O)c1csc(N2CCOCC2)n1 (stereo unspecified) | -22 | –
80 | CCN1C(=O)/C(=C\N2CCN(c3cccc(Cl)c3)CC2)SC1=S | – | 16.4 µM (active)
81 | Cc1c(CCC(=O)N[C@@H](CC(C)C)C(=O)O)c(=O)oc2c(C)c3oc4c(c3cc12)CCCC4 | -5.98 | –
82 | O=C(NC(=O)c1ccccc1)NC(=O)c1ccccc1 | -20.8 | –
83 | CC(=O)c1ccc(OC(=O)N2CCOCC2)cc1 | -11.9 | –
84 | COc1ccc(NC(=O)CCc2nnc3n(CC(C)C)c(=O)c4ccccc4n23)cc1OC | -22.6 | –
85 | O=C(/C=C/c1ccc(Cl)cc1)NCCCn1ccnc1 | 0.819 | –
86 | c1ccc(Cn2nnc3c(N4CCCCC4)ncnc32)cc1 | – | 8.91 µM (active)
87 | O=C(N/N=C/c1cccnc1)c1ccc(NC(=O)c2ccc(F)cc2)cc1 | -26.4 | –
88 | CCCN(CCC)CCCNC(=O)Cn1cc2c(n1)-c1c(oc(C(=O)N3CCCC3)c1C)CC2 | -14.5 | –

Row | Structure (SMILES) | activity change, negative = growth inhibition [%] | Potency
89 | CC(=O)c1ccc(NC(=O)C(C)NCc2ccc(Cl)cc2)cc1 (stereo unspecified) | -2.9 | –
90 | CCN1CN(Cc2ccccc2)CNC1=S | -1.84 | –
91 | CC1(C)CC(N(Cc2ccccc2)C(=O)Cc2ccccc2)CCO1 (stereo unspecified) | -15.1 | –
92 | O=S(=O)(Nc1ccccc1Br)c1cccs1 | -16.7 | –
93 | Cc1ccc(NC(=O)Nc2sc3nc4n(c(=O)c3c2C)CCC(C)CC4)c(Cl)c1 (stereo unspecified) | – | 11.6 µM (active)
94 | N#C/C(C(=O)N1CCOCC1)=C1/SC(Cc2ccc(F)cc2)C(=O)N1c1ccccc1 (stereo unspecified) | 5.03 | –
95 | O=C(NCc1ccco1)c1cccn2c(=O)c3c4c(sc3nc12)CCCC4 | – | 7.31 µM (active)
96 | C(=Nc1ccc(/C=C/c2ccnc3ccccc23)cc1)c1cc2c3c(c1)CCCN3CCC2 | – | 11.2 µM (active)
97 | COc1cccc(CNC(=O)c2nnn(CC(=O)Nc3cc(C)ccc3C)c2N)c1 | 7.96 | –
98 | CCN(CC)S(=O)(=O)c1cccc(C(=O)NCC(=O)OCC(=O)NCc2ccccc2)c1 | -25.2 | –
99 | O=C(Nc1ccc2oc(-c3ccc(O)c(Br)c3)nc2c1)c1cc2ccccc2o1 | -8.41 | –
100 | Cc1cccc(Nc2nnc(SCC(=O)c3c(N)n(C4CC4)c(=O)[nH]c3=O)s2)c1C | – | 11.6 µM (active)
101 | Cc1ccc(NC(=O)C(=O)NCc2ccco2)c(C)c1 | -25.9 | –
102 | COC(=O)c1ccc(/C=N/NC(=O)C(=O)N2CCCCCC2)cc1 | -15.6 | –
103 | Cc1cn(C)c(=O)n(C)c1=O | 12.7 | –
104 | COc1cccc(NC(=S)NC(=O)c2c(Cl)c(C)nn2C)c1 | -8.21 | –
105 | CCC(=O)c1ccc(OCC(=O)OCC(=O)NC2CCCCCC2)cc1 | -17 | –
106 | O=C(COC(=O)C1CC2CCCC(C1)C2=O)NC(=O)c1ccccc1 (stereo unspecified) | -1.16 | –
